# Records with an inconclusive call do not appear. Where a structure was tested more than once in an assay, its records may differ in their call. Calls of active or inactive are those of the source. How the source made its calls, unless noted: active means hit-call score of the fitted dose curve at least 0.9, where 1 is the maximum; inconclusive means response in the unintended direction; inactive means score below 0.9.
# Tests used:
# [1] = target: rat Opioid Receptor, Non-selective Binding, Oprm1 (gene 25601) (UniProt P33535); assay: NVS_GPCR_rOpiate_NonSelective: NovaScreen (NVS) G Protein-Coupled Receptor Assay for rat Opioid Receptor, Non-selective Binding (AID 2283318)
# In short: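 Filter-based radioligand displacement using rat forebrain membrane preparations, measured 1.5 h post-dosing. Single-concentration duplicate screen at 25 uM, follow-up in concentration series; activity taken as signal loss relative to DMSO.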
# [2] = target: Sodium channel protein type 1 subunit alpha (Rattus norvegicus) (UniProt P04774); assay: NVS_IC_rNaCh_site2: NovaScreen (NVS) Ion Channel Assay for rat Sodium Channel, Site 2 (NaCh) (AID 2283322);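 further: hit means loss of radioligand binding signal relative to DMSO so AC50 marks displacement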
# In short: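 Initial duplicate single-point testing at 25 uM, followed by concentration-response runs for actives. Binding of radioligand to rat forebrain membranes quantified after 1 h via filter-based radiodetection.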
# [3] = target: rat Thyrotropin Releasing Hormone Receptor (TRH), Trhr (gene 25570) (UniProt Q01717); assay: NVS_GPCR_rTRH: NovaScreen (NVS) G Protein-Coupled Receptor Assay for rat Thyrotropin Releasing Hormone Receptor (TRH) (AID 2283329);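 further: hit means lower bound tracer signal versus DMSO baseline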
# In short: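 Rat forebrain membranes; radioligand displacement at TRH receptor by filter-based scintillation counting, read 4 h after dosing. Duplicate single-point screen at 25 uM, actives rerun in concentration series; loss of signal relative to DMSO.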
# [4] = target: human Peripheral-type Benzodiazepine Receptor (PBR), TSPO (gene 706) (UniProt P30536); assay: NVS_MP_hPBR: NovaScreen (NVS) Membrane Protein Assay for human Peripheral-type Benzodiazepine Receptor (PBR) (AID 2283331);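 further: hits reduce radioligand binding relative to DMSO baseline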
# In short: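 Using human colon-derived membranes, this one-endpoint binding test reads radioligand loss by scintillation after 1 h. Screening started at 25 uM in duplicate, with positive and negative controls on every plate, and actives moved to dose series.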
# [5] = NVS_IC_rCaDHPRCh_L: NovaScreen (NVS) Ion Channel Assay for rat Calcium Channel, Type L, Dihydropyridine Site (CaDHPRCh_L) (AID 2283320)
# In short: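 Rat cortex membrane preparation; dihydropyridine-site radioligand displacement read 1 h post-dose by filtration and scintillation. Primary single-point screen 25 uM in duplicate, then concentration series to 50 uM maximum; DMSO as negative control.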
# [6] = target: rat Gamma-Aminobutyric Acid Type A Receptor, Non-Selective (GABAR-NonSelective), Gabra1 (gene 29705) (UniProt P62813); assay: NVS_LGIC_rGABAR_NonSelective: NovaScreen (NVS) Ligand-Gated Ion Channel Assay for rat Gamma-Aminobutyric Acid Type A Receptor, Non-Selective (GABAR-NonSelective) (AID 2283326)
# In short: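 Compounds were first screened in duplicate at 25 uM, with actives run as singleton concentration series (max 50 uM). Binding of a radioligand to rat whole-brain GABA-A preparation was measured by filtration and scintillation counting after 1 h, DMSO baseline.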
# [7] = target: Voltage-dependent N-type calcium channel subunit alpha-1B (Rattus norvegicus) (UniProt Q02294); assay: NVS_IC_rCaChN: NovaScreen (NVS) Ion Channel Assay for rat Calcium Channel, Type N (CaChN) (AID 2283317)
# [8] = target: rat Somatostatin Receptor (SST), Sstr1 (gene 25033) (UniProt P28646); assay: NVS_GPCR_rSST: NovaScreen (NVS) G Protein-Coupled Receptor Assay for rat Somatostatin Receptor (SST) (AID 2283314)
# In short: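 Single-concentration duplicate screen (25 uM), then concentration-response up to 50 uM for chemicals passing a threshold such as 30% inhibition. Membranes came from rat forebrain. Binding was measured 1 h post-dose by filter radiodetection and scintillation, relative to DMSO.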
# [9] = target: human Neonicotinoid receptor (NNR), CHRNA2 (gene 1135) (UniProt Q15822); assay: NVS_LGIC_hNNR_NBungSens: NovaScreen (NVS) Ligand-Gated Ion Channel Assay for human Neonicotinoid receptor (NNR) (AID 2283313)
# In short: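 Compounds first screened in duplicate at 25 uM, then actives re-tested in single-replicate dose series up to 50 uM. Binding measured as displacement of specific radioligand from neuroblastoma membrane receptors after 2 h, scintillation read on filters.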
# [10] = target: rat Neonicotinoid receptor (NNR), Chrna7 (gene 25302) (UniProt Q05941); assay: NVS_LGIC_rNNR_BungSens: NovaScreen (NVS) Ligand-Gated Ion Channel Assay for rat Neonicotinoid receptor (NNR) (AID 2283315)
# In short: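 Rat cortical membrane preparation incubated 2.5 h with tritiated or iodinated radioligand and test chemical. Bound radioactivity was filtered and counted by scintillation, and displacement was analysed against DMSO.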
# [11] = target: bovine Gamma-Aminobutyric Acid Type A Receptor BDZ, alpha 1 site (GABARa1), GABRA1 (gene 780973) (UniProt P08219); assay: NVS_LGIC_bGABARa1: NovaScreen (NVS) Ligand-Gated Ion Channel Assay for bovine Gamma-Aminobutyric Acid Type A Receptor BDZ, alpha 1 site (GABARa1) (AID 2283321)
# In short: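 Bovine cortex membrane preparation, benzodiazepine site on GABA-A alpha1; specific radioligand displacement read after 0.75 h by filtration and scintillation. Screen at 25 uM, then singleton titrations up to 50 uM; DMSO baseline.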
# [12] = target: human Serotonin, 5-Hydroxytryptamine Receptor 3 (5HT3), HTR3A (gene 3359) (UniProt P46098); assay: NVS_LGIC_h5HT3: NovaScreen (NVS) Ligand-Gated Ion Channel Assay for human Serotonin, 5-Hydroxytryptamine Receptor 3 (5HT3) (AID 2283325)
# In short: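 Initially tested at 25 uM in duplicate, then up to 50 uM in concentration-response for actives, compounds competed with a radioligand for HEK293-derived human 5-HT3 receptor. Bound counts were measured by filtration and scintillation at 1 h; loss of signal versus DMSO.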
# NCBI gene 24521 = assay: NVS_IC_rKATPCh: NovaScreen (NVS) Ion Channel Assay for rat Potassium Channel, ATP-Sensitive (KATPCh) (AID 2283319)
# In short: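 Primary duplicate screen at 25 uM, then singleton concentration series to 50 uM maximum, in a rat cortex membrane radioligand displacement assay. Binding measured by filtration and scintillation 2 h post-dose; DMSO baseline.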
# [13] = target: Glutamate receptor ionotropic, kainate 1 (Rattus norvegicus) (UniProt P22756); assay: NVS_IC_rKAR: NovaScreen (NVS) Ion Channel Assay for rat Kainic Acid Receptors (KAR) (AID 2283334; active means hit-call score of the fitted dose curve at least 0.9, where 1 is the maximum; inactive means score below 0.9)
# In short: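 Rat forebrain membrane preparation incubated 1 h with radioligand and test chemical; bound signal read by filtration and scintillation. Single-concentration screen at 25 uM, then concentration series to 50 uM maximum.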
# rat Thyrotropin Releasing Hormone Receptor (TRH), Trhr (gene 25570), sequence (Q01717 whole entry, looked up): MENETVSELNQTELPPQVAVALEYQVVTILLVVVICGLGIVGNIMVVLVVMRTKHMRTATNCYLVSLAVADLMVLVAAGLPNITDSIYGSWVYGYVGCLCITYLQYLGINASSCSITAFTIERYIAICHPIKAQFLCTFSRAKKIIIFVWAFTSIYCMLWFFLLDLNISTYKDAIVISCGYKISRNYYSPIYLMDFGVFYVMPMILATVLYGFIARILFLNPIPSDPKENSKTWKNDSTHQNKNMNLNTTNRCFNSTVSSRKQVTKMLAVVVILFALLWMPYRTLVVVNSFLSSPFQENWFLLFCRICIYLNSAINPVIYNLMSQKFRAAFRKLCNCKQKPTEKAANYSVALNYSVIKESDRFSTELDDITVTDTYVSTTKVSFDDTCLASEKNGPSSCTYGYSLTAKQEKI
# rat Neonicotinoid receptor (NNR), Chrna7 (gene 25302), sequence (Q05941 whole entry, looked up): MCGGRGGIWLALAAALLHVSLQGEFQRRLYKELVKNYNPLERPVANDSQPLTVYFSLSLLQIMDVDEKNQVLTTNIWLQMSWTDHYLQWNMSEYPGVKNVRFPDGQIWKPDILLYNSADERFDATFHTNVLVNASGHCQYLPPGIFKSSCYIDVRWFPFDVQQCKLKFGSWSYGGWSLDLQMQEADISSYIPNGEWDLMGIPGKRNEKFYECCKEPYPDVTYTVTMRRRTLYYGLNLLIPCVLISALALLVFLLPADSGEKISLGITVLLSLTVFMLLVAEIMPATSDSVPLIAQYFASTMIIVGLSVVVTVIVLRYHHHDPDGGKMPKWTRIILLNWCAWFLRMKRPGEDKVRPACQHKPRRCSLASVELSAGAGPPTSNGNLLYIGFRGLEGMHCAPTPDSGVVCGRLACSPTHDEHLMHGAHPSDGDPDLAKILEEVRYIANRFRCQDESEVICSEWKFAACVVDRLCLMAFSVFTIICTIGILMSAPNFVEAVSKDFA
# human Neonicotinoid receptor (NNR), CHRNA2 (gene 1135), sequence (Q15822 whole entry, looked up): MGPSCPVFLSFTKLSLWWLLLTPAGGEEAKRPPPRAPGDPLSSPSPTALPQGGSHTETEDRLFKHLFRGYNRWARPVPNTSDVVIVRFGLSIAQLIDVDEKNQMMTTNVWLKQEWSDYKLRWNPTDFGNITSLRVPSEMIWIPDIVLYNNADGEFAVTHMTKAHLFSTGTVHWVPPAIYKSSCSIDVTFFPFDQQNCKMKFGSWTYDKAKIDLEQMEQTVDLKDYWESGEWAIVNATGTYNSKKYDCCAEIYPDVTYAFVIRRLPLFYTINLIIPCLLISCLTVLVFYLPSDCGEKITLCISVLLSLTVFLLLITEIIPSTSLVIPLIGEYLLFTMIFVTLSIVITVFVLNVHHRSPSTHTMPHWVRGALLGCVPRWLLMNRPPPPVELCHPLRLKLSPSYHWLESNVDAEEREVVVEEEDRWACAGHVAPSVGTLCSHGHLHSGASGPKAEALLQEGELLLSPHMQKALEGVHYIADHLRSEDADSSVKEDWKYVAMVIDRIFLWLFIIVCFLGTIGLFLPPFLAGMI
# human Peripheral-type Benzodiazepine Receptor (PBR), TSPO (gene 706), sequence (P30536 whole entry, looked up): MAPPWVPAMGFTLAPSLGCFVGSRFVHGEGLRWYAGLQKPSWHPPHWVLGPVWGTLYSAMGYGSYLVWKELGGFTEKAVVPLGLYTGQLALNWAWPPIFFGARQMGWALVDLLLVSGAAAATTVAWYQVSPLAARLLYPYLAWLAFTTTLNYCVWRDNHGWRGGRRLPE
# bovine Gamma-Aminobutyric Acid Type A Receptor BDZ, alpha 1 site (GABARa1), GABRA1 (gene 780973), sequence (P08219 whole entry, looked up): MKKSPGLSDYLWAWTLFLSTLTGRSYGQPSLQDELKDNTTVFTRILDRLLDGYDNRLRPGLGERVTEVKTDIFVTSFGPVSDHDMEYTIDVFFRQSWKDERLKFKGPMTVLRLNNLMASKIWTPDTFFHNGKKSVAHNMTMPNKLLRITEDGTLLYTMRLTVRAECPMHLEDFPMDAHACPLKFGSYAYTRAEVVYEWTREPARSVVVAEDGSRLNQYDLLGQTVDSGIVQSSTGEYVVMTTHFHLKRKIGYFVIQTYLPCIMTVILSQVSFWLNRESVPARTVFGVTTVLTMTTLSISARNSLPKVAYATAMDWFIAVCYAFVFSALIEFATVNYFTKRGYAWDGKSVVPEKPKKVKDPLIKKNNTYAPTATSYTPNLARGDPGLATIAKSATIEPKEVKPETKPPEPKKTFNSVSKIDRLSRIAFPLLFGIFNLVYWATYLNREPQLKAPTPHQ
# rat Opioid Receptor, Non-selective Binding, Oprm1 (gene 25601), sequence (P33535 whole entry, looked up): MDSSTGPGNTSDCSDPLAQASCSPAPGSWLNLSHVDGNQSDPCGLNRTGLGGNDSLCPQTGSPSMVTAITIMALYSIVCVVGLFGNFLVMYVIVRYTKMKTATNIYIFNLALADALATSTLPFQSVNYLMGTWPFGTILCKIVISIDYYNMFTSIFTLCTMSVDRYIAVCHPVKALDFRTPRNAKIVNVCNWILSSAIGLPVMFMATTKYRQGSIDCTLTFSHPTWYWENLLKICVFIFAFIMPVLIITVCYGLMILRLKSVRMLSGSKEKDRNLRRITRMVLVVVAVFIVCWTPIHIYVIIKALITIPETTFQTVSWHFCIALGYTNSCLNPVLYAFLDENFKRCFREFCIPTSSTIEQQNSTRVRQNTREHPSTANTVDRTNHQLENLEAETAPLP
# rat Gamma-Aminobutyric Acid Type A Receptor, Non-Selective (GABAR-NonSelective), Gabra1 (gene 29705), sequence (P62813 whole entry, looked up): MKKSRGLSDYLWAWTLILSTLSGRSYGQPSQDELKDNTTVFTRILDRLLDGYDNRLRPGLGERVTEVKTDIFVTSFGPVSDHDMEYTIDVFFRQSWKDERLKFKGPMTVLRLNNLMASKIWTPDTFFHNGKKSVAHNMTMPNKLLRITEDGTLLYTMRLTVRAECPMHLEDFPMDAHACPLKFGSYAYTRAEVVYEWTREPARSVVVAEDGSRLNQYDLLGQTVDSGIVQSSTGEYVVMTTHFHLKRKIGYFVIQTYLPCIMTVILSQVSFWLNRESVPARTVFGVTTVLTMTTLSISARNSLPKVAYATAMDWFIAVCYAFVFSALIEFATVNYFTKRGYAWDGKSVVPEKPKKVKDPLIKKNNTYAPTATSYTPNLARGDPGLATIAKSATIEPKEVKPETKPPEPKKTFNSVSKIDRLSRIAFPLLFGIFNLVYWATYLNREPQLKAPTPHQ
# human Serotonin, 5-Hydroxytryptamine Receptor 3 (5HT3), HTR3A (gene 3359), sequence (P46098 whole entry, looked up): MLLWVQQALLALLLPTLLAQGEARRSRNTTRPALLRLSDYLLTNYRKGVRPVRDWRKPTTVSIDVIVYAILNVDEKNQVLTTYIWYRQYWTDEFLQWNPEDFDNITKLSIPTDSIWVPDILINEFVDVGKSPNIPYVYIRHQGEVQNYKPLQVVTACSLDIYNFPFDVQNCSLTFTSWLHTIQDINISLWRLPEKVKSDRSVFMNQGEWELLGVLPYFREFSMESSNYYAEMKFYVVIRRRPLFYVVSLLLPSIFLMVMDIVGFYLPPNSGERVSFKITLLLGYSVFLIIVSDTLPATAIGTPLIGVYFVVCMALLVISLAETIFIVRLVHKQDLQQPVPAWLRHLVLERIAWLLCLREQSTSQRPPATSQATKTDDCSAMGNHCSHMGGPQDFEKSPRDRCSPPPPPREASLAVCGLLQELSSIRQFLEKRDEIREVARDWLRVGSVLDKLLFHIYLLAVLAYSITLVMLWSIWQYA
# rat Somatostatin Receptor (SST), Sstr1 (gene 25033), sequence (P28646 whole entry, looked up): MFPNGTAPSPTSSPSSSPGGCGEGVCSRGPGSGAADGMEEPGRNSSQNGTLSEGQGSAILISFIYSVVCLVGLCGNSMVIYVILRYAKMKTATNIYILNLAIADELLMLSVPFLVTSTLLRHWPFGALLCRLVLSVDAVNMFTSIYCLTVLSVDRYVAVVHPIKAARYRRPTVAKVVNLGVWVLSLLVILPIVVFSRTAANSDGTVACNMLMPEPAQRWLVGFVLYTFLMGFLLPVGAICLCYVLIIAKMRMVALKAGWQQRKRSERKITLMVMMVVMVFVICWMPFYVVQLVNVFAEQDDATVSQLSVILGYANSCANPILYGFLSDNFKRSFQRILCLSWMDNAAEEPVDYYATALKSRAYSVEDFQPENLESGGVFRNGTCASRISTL
# Glutamate receptor ionotropic, kainate 1 (Rattus norvegicus), sequence (P22756 whole entry, looked up): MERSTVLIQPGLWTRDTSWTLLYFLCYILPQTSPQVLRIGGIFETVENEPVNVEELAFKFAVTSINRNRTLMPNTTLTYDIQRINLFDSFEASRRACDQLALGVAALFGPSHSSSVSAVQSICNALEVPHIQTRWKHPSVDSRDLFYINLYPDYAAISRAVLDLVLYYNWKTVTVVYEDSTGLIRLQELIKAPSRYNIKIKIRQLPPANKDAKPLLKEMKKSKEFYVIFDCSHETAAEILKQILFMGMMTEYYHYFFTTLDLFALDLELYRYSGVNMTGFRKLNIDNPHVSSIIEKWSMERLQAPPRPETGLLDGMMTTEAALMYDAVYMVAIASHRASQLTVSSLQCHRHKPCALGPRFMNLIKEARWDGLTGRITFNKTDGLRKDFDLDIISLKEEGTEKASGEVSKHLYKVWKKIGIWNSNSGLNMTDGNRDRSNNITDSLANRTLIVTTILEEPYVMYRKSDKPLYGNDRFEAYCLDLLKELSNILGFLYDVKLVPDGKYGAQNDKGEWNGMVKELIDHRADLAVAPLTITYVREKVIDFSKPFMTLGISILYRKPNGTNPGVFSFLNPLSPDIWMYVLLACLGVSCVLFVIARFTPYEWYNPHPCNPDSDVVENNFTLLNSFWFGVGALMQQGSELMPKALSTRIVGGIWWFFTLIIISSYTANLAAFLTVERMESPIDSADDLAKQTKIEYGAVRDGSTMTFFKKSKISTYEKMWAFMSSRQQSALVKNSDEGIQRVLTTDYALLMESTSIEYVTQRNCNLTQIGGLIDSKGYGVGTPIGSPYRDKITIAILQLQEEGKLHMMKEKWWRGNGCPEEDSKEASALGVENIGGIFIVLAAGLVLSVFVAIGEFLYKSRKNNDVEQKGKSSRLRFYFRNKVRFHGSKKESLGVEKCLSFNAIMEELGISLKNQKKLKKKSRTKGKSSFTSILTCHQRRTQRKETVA
smiles,measurement,setting,value
CCN(CC)C(=O)C(C)Oc1cccc2ccccc12 (stereo unspecified),outcome,[1],inactive
same,outcome,[2],inactive
same,AC50,[3],42.2 µM (active)
same,outcome,[3],inactive
same,AC50,[4],1.11 µM (active)
COC(=O)c1c(C(F)F)nc(C(F)(F)F)c(C2=NCCS2)c1CC(C)C,outcome,[5],inactive
same,outcome,[6],inactive
same,AC50,[3],25 µM (active)
same,outcome,[4],inactive
N#Cc1c(Cl)cccc1Cl,AC50,[2],38.2 µM (active)
N#Cc1c[nH]cc1-c1cccc2c1OC(F)(F)O2,outcome,[7],inactive
same,outcome,[2],inactive
same,outcome,[4],inactive
CCOC(=O)C(C)OC(=O)c1cc(Oc2ccc(C(F)(F)F)cc2Cl)ccc1[N+](=O)[O-] (stereo unspecified),AC50,[8],41.1 µM (active)
same,AC50,[5],25 µM (active)
same,outcome,[3],inactive
same,AC50,[4],8.41 µM (active)
CN/C(=N\[N+](=O)[O-])NCc1cnc(Cl)s1,AC50,[9],10.1 µM (active)
same,AC50,[10],25 µM (active)
N#CN=C1SCCN1Cc1ccc(Cl)nc1,AC50,[9],4.45 µM (active)
same,AC50,[10],5.39 µM (active)
same,outcome,[11],inactive
CC1(C)C(C(=O)OC(C#N)c2cccc(Oc3ccccc3)c2)C1(C)C (stereo unspecified),outcome,[11],inactive
same,outcome,[12],inactive
same,outcome,[4],inactive
COP(=O)(OC)O/C(C)=C/C(=O)N(C)C,outcome,NCBI gene 24521,inactive
same,outcome,[11],inactive
COCC(C)N(C(=O)CCl)c1c(C)csc1C (stereo unspecified),outcome,[1],inactive
same,AC50,[4],9.66 µM (active)
CC1(C)C(C=C(Cl)Cl)C1C(=O)OC(C#N)c1cccc(Oc2ccccc2)c1 (stereo unspecified),AC50,[9],25 µM (active)
same,AC50,[5],9.51 µM (active)
same,AC50,[4],14.9 µM (active)
CO/N=C(/C1=NOCCO1)c1ccccc1Oc1ncnc(Oc2ccccc2Cl)c1F,outcome,[5],inactive
same,outcome,[13],inactive
COC(=O)N(C(=O)N1CO[C@@]2(C(=O)OC)Cc3cc(Cl)ccc3C2=N1)c1ccc(OC(F)(F)F)cc1,outcome,[10],inactive
same,AC50,[4],0.292 µM (active)

# — PubChem BioAssay (EPA / NIEHS)
